Our source for the growth values is PubChem BioAssay (NCI).

Some test systems named below: DU-145 prostate; K-562 leukemia; MALME-3M melanoma; MDA-MB-231 breast; RXF 393 renal; SF-268 CNS; SF-295 CNS; SF-539 CNS; UACC-257 melanoma; M14 melanoma.
Common to all, as to assay: NCI-60 one-dose screen, 48 h (100 = growth as untreated, 0 = no growth, -100 = all killed)
Holding throughout (settings): 10 µM unless noted

The panel holds about 83,000 compounds, 20% with a hit somewhere; the sample as a whole holds those more often.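 For each line, cells grew in 96-well plates with the test compound present at a single concentration for 48 hours.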 Unmarked numbers belong to inactive results. The source made the active and inactive calls. How the source made its calls: active means growth percent below 10; inactive means the rest.

With `O=C(CCN1CCCC1)Nc1ccc2c(NCc3ccccc3)c3ccccc3nc2c1`, the growth in the assay on DU-145 prostate is -25% (active); in the assay with K-562 leukemia, -14.3% (active); in the assay on MALME-3M melanoma, -18.5% (active); with MDA-MB-231 breast it was -14.9% (active); in the assay with RXF 393 renal, -16% (active); in the assay with SF-268 CNS, -2.23% (active). The growth in the assay on SF-295 CNS is 15.5%; with SF-539 CNS, 5.91% (active); in the assay with UACC-257 melanoma, 1.08% (active); in the assay with M14 melanoma it was 7.61% (active).

As for `COC(=O)C(CC=O)C(=O)C(=O)Nc1cccc(C(F)(F)F)c1` (stereo unspecified), the growth in the assay on DU-145 prostate is 110%; in the assay on MALME-3M melanoma it was 113%; in the assay on MDA-MB-231 breast it was 90.2%; in the assay with RXF 393 renal it was 103%; in the assay on SF-268 CNS it was 95%; in the assay on SF-295 CNS, 110%. Moreover, the growth is 99.9% in the assay with SF-539 CNS, 66.5% in the assay on UACC-257 melanoma and 106% with M14 melanoma.

As to `O=C(Nc1ncc(Cc2cc(Cl)ccc2Cl)s1)c1cccs1`, the growth with DU-145 prostate was 81.1%; in the assay on MALME-3M melanoma, 50%; in the assay on MDA-MB-231 breast it was 79.8%; with RXF 393 renal, 56%; with SF-268 CNS, 74.9%; in the assay on SF-295 CNS, 50.4%. Further, the growth in the assay with SF-539 CNS was 73.9%; in the assay with UACC-257 melanoma, 78.6%; with M14 melanoma, 42.9%.

Consider `NS(=O)(=O)c1ccc(Cn2c(SCC(=O)N/N=C/c3ccccc3O)nc3ccccc3c2=O)cc1`, for which the growth in the assay with DU-145 prostate was 72.5%; in the assay on K-562 leukemia it was 36.6%; with MALME-3M melanoma it was 59%; with MDA-MB-231 breast, 30.1%; with RXF 393 renal, 72.2%; with SF-268 CNS, 38.2%. Further, the growth is 65.9% with SF-295 CNS, 54.3% in the assay with SF-539 CNS, 70.6% in the assay with UACC-257 melanoma and 42% with M14 melanoma.

Regarding `Oc1c(Cl)cc(Cl)c(Cl)c1CNCCNCc1c(O)c(Cl)cc(Cl)c1Cl`, the growth is 45.9% in the assay on DU-145 prostate; 10.3% with K-562 leukemia; 13.4% in the assay with MALME-3M melanoma; 35.5% in the assay on MDA-MB-231 breast; 28.2% in the assay on RXF 393 renal; 25% in the assay with SF-268 CNS. Besides, the growth is 18.3% with SF-295 CNS, -9.34% (active) with SF-539 CNS, 4.63% (active) in the assay with UACC-257 melanoma and 20.3% in the assay on M14 melanoma.

Consider `CCOc1ccc(/C=N/Nc2cc(C)nc3ccc(Br)cc23)cc1`, for which the growth is 94.2% in the assay with DU-145 prostate; 20.2% in the assay with K-562 leukemia; 102% in the assay on MALME-3M melanoma; 68.5% with MDA-MB-231 breast; 85.8% in the assay on RXF 393 renal; 99.7% in the assay with SF-268 CNS. Moreover, the growth is 82.7% in the assay with SF-295 CNS, 102% in the assay on SF-539 CNS, 96% in the assay with UACC-257 melanoma and 94% in the assay on M14 melanoma.

`O=C(/C=C(/C=C/c1coc2ccccc12)OB(F)F)/C=C/c1coc2ccccc12`: the growth with DU-145 prostate was 99.1%; in the assay with K-562 leukemia, 72%; with MALME-3M melanoma, 94.5%; in the assay with MDA-MB-231 breast it was 101%; in the assay with RXF 393 renal it was 109%; with SF-268 CNS, 93.4%. The growth with SF-295 CNS was 101%; with SF-539 CNS, 110%; in the assay on UACC-257 melanoma, 92.3%; in the assay on M14 melanoma, 96%.

With `NC(=O)CSSCC(N)=O`, the growth with DU-145 prostate was 104%; in the assay with MALME-3M melanoma, 93.3%; in the assay on MDA-MB-231 breast, 109%; with RXF 393 renal, 117%; in the assay on SF-268 CNS it was 97.9%; in the assay with SF-295 CNS, 97.1%. In addition, the growth in the assay with SF-539 CNS was 102%; in the assay on UACC-257 melanoma it was 95.8%; in the assay with M14 melanoma it was 93.2%.

On to `COc1ccc(C(=O)NNc2nc(Cl)nc(N3CCN(C(c4ccccc4)c4ccccc4)CC3)n2)cc1`, for which the growth is 67.7% with DU-145 prostate; -16.5% (active) in the assay with K-562 leukemia; 46.3% in the assay with MALME-3M melanoma; -1.74% (active) with MDA-MB-231 breast; 9.64% (active) in the assay with RXF 393 renal; 86.6% with SF-268 CNS. Besides, the growth in the assay on SF-295 CNS is 96.8%; in the assay on SF-539 CNS it was 33.4%; with UACC-257 melanoma, 65.2%; in the assay on M14 melanoma, 31.3%.

For `Cc1ccc(/C=C(/C#N)n2nnc3cccc(F)c32)cc1`, the growth was -24.9% (active) in the assay on DU-145 prostate; 6.48% (active) with K-562 leukemia; 36.3% with MALME-3M melanoma; -38.5% (active) in the assay with MDA-MB-231 breast; -51.4% (active) in the assay on RXF 393 renal; 21.2% in the assay with SF-268 CNS. Further, the growth in the assay with SF-295 CNS is 16.2%; in the assay on SF-539 CNS, -48.1% (active); with UACC-257 melanoma it was 52.8%; in the assay on M14 melanoma, -13.6% (active).

Turning to `OC(c1ccc(F)c(C(F)(F)F)c1)c1cnccc1NC1CCCCC1` (stereo unspecified), the growth was 90.2% with DU-145 prostate; 71.8% with MALME-3M melanoma; 55.2% in the assay with MDA-MB-231 breast; 68.6% in the assay with RXF 393 renal; 79.6% in the assay on SF-268 CNS; 74.1% in the assay with SF-295 CNS. Besides, the growth with SF-539 CNS was 85.4%; in the assay on UACC-257 melanoma it was 87.4%; in the assay with M14 melanoma, 77.8%.

Consider `CC(Sc1nc2ccccc2c(=O)n1CCc1ccc(S(N)(=O)=O)cc1)C(=O)Nc1ccc(Cl)cc1` (stereo unspecified), for which the growth in the assay with DU-145 prostate is 99.4%; in the assay on K-562 leukemia, 60.4%; in the assay with MALME-3M melanoma, 89.7%; in the assay with MDA-MB-231 breast, 82.6%; in the assay with RXF 393 renal, 72.4%; in the assay with SF-268 CNS it was 74.7%. Moreover, the growth with SF-295 CNS was 83.8%; in the assay on SF-539 CNS, 90.8%; in the assay with UACC-257 melanoma, 90.2%; with M14 melanoma, 105%.

On to `O=[N+]([O-])CC(c1ccccc1F)c1c[nH]c2ccccc12` (stereo unspecified), for which the growth is 97.2% in the assay with DU-145 prostate; 17.9% with K-562 leukemia; 66.9% in the assay with MALME-3M melanoma; 56.5% with MDA-MB-231 breast; 80% with RXF 393 renal; 80.4% in the assay on SF-268 CNS. Besides, the growth is 67.9% with SF-295 CNS, 76.3% with SF-539 CNS, 87.1% in the assay with UACC-257 melanoma and 52.3% with M14 melanoma.
